We go through 14 molecules from PubChem BioAssay (Tox21).

“And” between values parts separate entries of the source, which are not always exact repeats. Equal entries are not always repeated. Values without a mark were called inactive. Results filed as inconclusive are left out. The source made the active and inactive calls. Unless noted, the call rests on the fitted dose curve; in most records, active means well fitted curve in the direction sought with a large enough effect in the repeat runs; inconclusive means weak or mixed curves; inactive means no such curve, though single readings can be large; an effect the other way counts as inactive or inconclusive.

Experiment [1] in a line: qHTS assay to identify small molecule antagonists of the glucocorticoid receptor (GR) signaling pathway - cell viability counter screen (AID 720693). Further: nearly all actives have a fitted effect of over 55% in size. Further: potency means the concentration at half of the fitted maximal effect.
A short description of experiment [2]: qHTS assay for identifying genotoxic compounds that show differential cytotoxicity against isogenic chicken DT40 cell lines with known DNA damage response pathways - wild type cell line (AID 743012). Further: nearly all actives have a fitted effect of over 60% in size. Further: potency means the concentration at half of the fitted maximal effect. The gist of the method:
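Luminescent ATP viability signal (CellTiter-Glo, 30 min RT) recorded after wild type DT40 cells were incubated with compounds for 40 h at 37 C/5% CO2.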
In general terms: qHTS replaces the single test concentration by a dilution series.

The nature of experiment [3]: qHTS assay for identifying genotoxic compounds that show differential cytotoxicity against isogenic chicken DT40 cell lines with known DNA damage response pathways - Rev3 mutant cell line (AID 743014). Further: nearly all actives have a fitted effect of over 55% in size. Further: potency means the concentration at half of the fitted maximal effect.
Experiment [4] in a line: qHTS assay for identifying genotoxic compounds that show differential cytotoxicity against isogenic chicken DT40 cell lines with known DNA damage response pathways - Rad54/Ku70 mutant cell line (AID 743015). Further: nearly all actives have a fitted effect of over 60% in size. Further: potency means the concentration at half of the fitted maximal effect.
Experiment [5] is described as follows: qHTS assay to identify small molecule antagonists of the androgen receptor (AR) signaling pathway - cell viability counter screen (AID 743033; further: nearly all actives have a fitted effect of over 45% in size; further: potency means the concentration at half of the fitted maximal effect).
The target of experiment [6] is Androgen receptor (Homo sapiens) (UniProt P10275). The experiment in a line: qHTS assay to identify small molecule agonists of the androgen receptor (AR) signaling pathway using the MDA cell line (AID 743040; further: on the % scale 0 is the no-effect control and ±100 the full control effect; nearly all actives have a fitted effect of over 20% in size). The gist of the method:
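Luciferase read-out, ONE-Glo, 30 min RT. Cells: MDA-kb2 AR-luc, MMTV promoter with AR and GR response elements. Compound exposure 16 h, 37C, 0% CO2, after 5 h pre-incubation. qHTS agonist mode.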

Experiment [7] shares this target. The experiment in a line: qHTS assay to identify small molecule antagonists of the androgen receptor (AR) signaling pathway using the MDA cell line (AID 743042; further: potency means the concentration at half of the fitted maximal effect; nearly all actives have a fitted effect of over 55% in size). The gist of the method:
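MDA-kb2 breast carcinoma cells carrying MMTV-luciferase (AR/GR responsive) were co-treated with compounds and the agonist R1881 for 16 h at 37C. Inhibition read as ONE-Glo luminescence; CellTiter-Fluor fluorescence measured in parallel for cytotoxicity.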

A short description of experiment [8]: qHTS assay to identify small molecule antagonists of the thyroid receptor (TR) signaling pathway - cell viability counter screen (AID 743064). Further: nearly all actives have a fitted effect of over 50% in size. Further: potency means the concentration at half of the fitted maximal effect. The gist of the method:
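GH3.TRE-Luc rat pituitary cells carrying a TRE-luciferase reporter were treated with compound plus 1 nM T3 (final) for 23.5 h at 37 °C. Viability was then read in the same wells by CellTiter-Fluor fluorescence after a further 30 min.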

Experiment [9] can be described thus: qHTS assay to identify small molecule antagonists of the thyroid receptor (TR) signaling pathway (AID 743065). Further: nearly all actives have a fitted effect of over 55% in size. Further: potency means the concentration at half of the fitted maximal effect. The gist of the method:
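GH3.TRE-Luc rat pituitary cells (two TREs driving luciferase) were dosed with compound, then stimulated with 1 nM T3 (final) for 23.5 h at 37 C. ONE-Glo luminescence was the read-out, with CellTiter-Fluor fluorescence as the cytotoxicity counter-screen.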

Experiment [10] is described as follows: qHTS assay to identify small molecule antagonists of the estrogen receptor alpha (ER-alpha) signaling pathway - cell viability counter screen (AID 743074; calls by dose curve;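 further: HEK293 cells carrying ER-alpha-UAS-bla reporter stimulated with 17beta-estradiol; nearly all actives have a fitted effect of over 45% in size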; further: potency means the concentration at half of the fitted maximal effect).
Experiment [11] addresses Estrogen receptor (Homo sapiens) (UniProt P03372). The experiment in a line: qHTS assay to identify small molecule agonists of the estrogen receptor alpha (ER-alpha) signaling pathway (AID 743075; calls by dose curve;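 further: HEK293 GripTite cells with ER-alpha and UAS-driven beta-lactamase reporter; on the % scale 0 is the no-effect control and ±100 the full control effect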). The settings on record: HEK293 ER-alpha-UAS-bla, beta-lactamase FRET ratio, 18 h; activation: at 70.1 µM (top of the series).
The nature of experiment [12]: qHTS assay to identify small molecule antagonists of the estrogen receptor alpha (ER-alpha) signaling pathway using the BG1 cell line - cell viability counter screen (AID 743081).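 Further: compound given together with 17beta-estradiol as the ER stimulus; nearly all actives have a fitted effect of over 45% in size.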 Further: potency means the concentration at half of the fitted maximal effect.
In experiment [13] the target is Aromatase (Homo sapiens) (UniProt P11511). The experiment in a line: qHTS assay to identify aromatase inhibitors (AID 743083). Further: nearly all actives have a fitted effect of over 55% in size. Further: potency means the concentration at half of the fitted maximal effect.
Experiment [14] can be described thus: qHTS assay to identify small molecule antagonists of the androgen receptor (AR) signaling pathway using the MDA cell line - cell viability counter screen (AID 743041; further: nearly all actives have a fitted effect of over 45% in size; further: potency means the concentration at half of the fitted maximal effect). The gist of the method: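 Cytotoxicity counter screen: MDA-kb2 AR-luc cells, compound + R1881, 16 h, 37C, 0% CO2; CellTiter-Fluor added at 15.5 h, fluorescence read after 30 min.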
In experiment [15] the test system is thyroid hormone receptor (rat, GH3 cells). The experiment in a line: qHTS assay to identify small molecule agonists of the thyroid receptor (TR) signaling pathway (AID 743066; calls by dose curve; further: on the % scale 0 is the no-effect control and ±100 the full control effect).
Experiment [16] can be described thus: qHTS assay to identify small molecule antagonists of the estrogen receptor alpha (ER-alpha) signaling pathway using the BG1 cell line (AID 743080; calls by dose curve;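 further: BG1 cells stimulated with 17beta-estradiol alongside compound; nearly all actives have a fitted effect of over 25% in size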; further: potency means the concentration at half of the fitted maximal effect). The gist of the method: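 Luciferase inhibition measured with ONE-Glo after 30 min at RT in BG1Luc4E2 cells given test compounds and 17beta-estradiol for 21.5 h at 37 C; CellTiter-Fluor viability read in the same wells beforehand.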

The target in experiment [17] is Estrogen receptor (Homo sapiens) (UniProt P03372). As to the kind of experiment: qHTS assay to identify small molecule antagonists of the estrogen receptor alpha (ER-alpha) signaling pathway (AID 743069; active means well fitted curve in the direction sought with a large enough effect in the signal ratio in the repeat runs, not every such curve was filed as active; the % refers to the signal ratio; further: on the % scale 0 is the no-effect control and ±100 the full control effect). The gist of the method: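 Beta-lactamase FRET fluorescence is read after 2 hr at room temperature with LiveBLAzer B/G substrate. Before that, ER-alpha-bla HEK293 cells sit 4 hr after plating, then receive compound plus 17beta-estradiol and incubate 18 hr at 37C.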

Experiment [18] has the same target. The experiment in a line: qHTS assay to identify small molecule agonists of the estrogen receptor alpha (ER-alpha) signaling pathway using the BG1 cell line (AID 743079). Further: on the % scale 0 is the no-effect control and ±100 the full control effect; nearly all actives have a fitted effect of over 20% in size. The settings on record: BG1Luc4E2 cells, ERE-luciferase agonist, 22 h.

Estrogen receptor (Homo sapiens), sequence (P03372 whole entry, looked up): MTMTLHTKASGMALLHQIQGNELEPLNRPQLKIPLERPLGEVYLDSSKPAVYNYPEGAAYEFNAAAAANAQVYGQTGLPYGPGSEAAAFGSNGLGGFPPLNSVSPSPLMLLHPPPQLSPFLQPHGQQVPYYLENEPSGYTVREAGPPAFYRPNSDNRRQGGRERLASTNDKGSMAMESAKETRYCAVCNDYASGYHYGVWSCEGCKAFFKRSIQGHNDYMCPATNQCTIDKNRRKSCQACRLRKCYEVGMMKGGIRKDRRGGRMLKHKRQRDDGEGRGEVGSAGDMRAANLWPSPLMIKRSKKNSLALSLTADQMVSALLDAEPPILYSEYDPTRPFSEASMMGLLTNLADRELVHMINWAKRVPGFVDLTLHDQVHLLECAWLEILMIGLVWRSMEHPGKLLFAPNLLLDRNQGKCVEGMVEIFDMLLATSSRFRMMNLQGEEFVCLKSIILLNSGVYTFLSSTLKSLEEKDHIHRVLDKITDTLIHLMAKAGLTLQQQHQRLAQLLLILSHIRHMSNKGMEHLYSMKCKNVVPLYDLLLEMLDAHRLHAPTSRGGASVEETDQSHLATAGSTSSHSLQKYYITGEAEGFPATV
Aromatase (Homo sapiens), sequence (P11511 whole entry, looked up): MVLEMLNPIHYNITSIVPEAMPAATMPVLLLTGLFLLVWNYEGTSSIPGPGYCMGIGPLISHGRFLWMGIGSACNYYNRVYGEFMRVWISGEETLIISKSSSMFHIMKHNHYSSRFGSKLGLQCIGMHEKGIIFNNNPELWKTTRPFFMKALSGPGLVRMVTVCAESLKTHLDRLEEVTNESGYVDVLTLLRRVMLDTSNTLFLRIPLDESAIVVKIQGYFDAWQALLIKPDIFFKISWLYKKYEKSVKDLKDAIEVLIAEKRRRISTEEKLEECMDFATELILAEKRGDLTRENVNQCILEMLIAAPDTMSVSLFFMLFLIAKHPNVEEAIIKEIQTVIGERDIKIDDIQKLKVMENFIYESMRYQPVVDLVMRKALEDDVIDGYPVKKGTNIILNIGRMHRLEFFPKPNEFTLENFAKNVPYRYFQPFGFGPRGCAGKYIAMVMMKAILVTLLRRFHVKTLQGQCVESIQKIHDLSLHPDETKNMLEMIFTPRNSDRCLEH
Androgen receptor (Homo sapiens), sequence (P10275 whole entry, looked up): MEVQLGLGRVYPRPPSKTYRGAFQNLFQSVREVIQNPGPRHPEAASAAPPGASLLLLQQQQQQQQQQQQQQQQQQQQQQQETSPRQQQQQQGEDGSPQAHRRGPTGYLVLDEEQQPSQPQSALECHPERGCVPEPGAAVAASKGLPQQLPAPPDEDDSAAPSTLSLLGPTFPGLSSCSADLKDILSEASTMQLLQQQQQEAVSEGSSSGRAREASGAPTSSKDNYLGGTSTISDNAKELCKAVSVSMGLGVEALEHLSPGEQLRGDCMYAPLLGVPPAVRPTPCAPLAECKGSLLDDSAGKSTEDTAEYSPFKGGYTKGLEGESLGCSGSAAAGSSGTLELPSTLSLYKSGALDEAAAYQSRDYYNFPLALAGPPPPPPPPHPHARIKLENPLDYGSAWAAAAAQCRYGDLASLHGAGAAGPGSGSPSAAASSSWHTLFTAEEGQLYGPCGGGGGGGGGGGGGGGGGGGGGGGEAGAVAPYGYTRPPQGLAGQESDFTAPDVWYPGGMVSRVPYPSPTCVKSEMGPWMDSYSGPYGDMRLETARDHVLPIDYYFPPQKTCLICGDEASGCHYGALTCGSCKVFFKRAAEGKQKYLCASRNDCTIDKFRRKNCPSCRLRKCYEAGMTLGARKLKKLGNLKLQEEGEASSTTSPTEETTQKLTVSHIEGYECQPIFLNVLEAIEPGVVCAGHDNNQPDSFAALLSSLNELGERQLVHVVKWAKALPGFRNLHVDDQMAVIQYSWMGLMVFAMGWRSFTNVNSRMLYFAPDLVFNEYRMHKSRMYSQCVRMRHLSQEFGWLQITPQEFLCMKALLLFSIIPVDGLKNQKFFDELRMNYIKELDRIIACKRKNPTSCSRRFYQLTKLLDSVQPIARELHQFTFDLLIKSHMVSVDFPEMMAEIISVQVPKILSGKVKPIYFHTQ

For `Cc1cc(CCN2CCN(c3nsc4ccccc34)CC2)cc2c1NC(=O)CC2(C)C`, the Potency was 49 µM (active) in experiment [1]; 3.06 µM (active) in experiment [2]; 5.45 µM (active) in [3]; 4.86 µM (active) in [4]; 13.8 µM (active) in experiment [5]; 15.4 µM (active) in experiment [7]. Also, the Potency is 43.3 µM (active) in experiment [8]; 27.3 µM (active) in [9]; 27.5 µM (active) in experiment [10]; 54.5 µM (active) in experiment [12]; 24.3 µM (active) in experiment [13]. Further, the Potency entry in experiment [6] and in [11] was “inactive” each time.

As to `O=C(OCC(COC(=O)c1ccccc1)(COC(=O)c1ccccc1)COC(=O)c1ccccc1)c1ccccc1`, the Potency entry in [1], in experiment [2], in experiment [3], in experiment [4], in [5] and in [14] was “inactive” throughout. The Potency result in [15], in experiment [10], in experiment [12] and in experiment [13] was “inactive” in each case.

Consider `CC(C)(C)c1ccc(C(=O)O)cc1`, for which the Potency entry in [1], in experiment [2], in experiment [3], in [4], in experiment [5] and in [14] was “inactive” in each case. Besides, the Potency result in experiment [8], in experiment [9], in experiment [15], in experiment [10], in [12] and in experiment [13] was “inactive” each time.

For `CCN1/C(=C/C=C/c2sc3ccccc3[n+]2CC)Sc2ccccc21`, the Potency was 21.3 µM (active) in experiment [1]; 0.0266 µM (active) in experiment [2]; 0.0298 µM (active) in experiment [3]; 0.0266 µM (active) in experiment [4]; 3.01 µM (active) in experiment [5]; 750 nM (active) in [14]. The Potency in [8] was 1.68 µM (active); in experiment [9] it was 0.841 µM (active); in experiment [10], 10.7 µM (active); in experiment [16] it was 2.98 µM (active); in experiment [12], 9.44 µM (active); in [13], 1.5 µM (active).

Turning to `N/C(=N\N=C\c1ccc(Cl)cc1)N/N=C/c1ccc(Cl)cc1`, the Potency result in experiment [1], in experiment [2], in experiment [3], in experiment [4], in [5] and in experiment [14] was “inactive” throughout. The Potency entry in experiment [15], in experiment [17], in experiment [10], in experiment [11], in [16] and in experiment [12] was “inactive” throughout. In addition, the Potency result in experiment [13] was “inactive”. Also, in experiment [18] (at 70.3 µM (top of the series)), the activation is -3.33%.

`Cc1cccc(S(=O)(=O)O)c1C`: the Potency result in experiment [1], in [2], in experiment [3], in experiment [4], in experiment [5] and in experiment [14] was “inactive” throughout. In addition, the Potency entry in experiment [8], in experiment [9], in experiment [15], in experiment [17], in experiment [10] and in [11] was “inactive” each time. Further, the Potency result in experiment [16], in experiment [12] and in [13] was “inactive” in each case. Also, the activation in experiment [18] (at 70.3 µM (top of the series)) is -6.85%.

With `CCCCCCCCCCCCCCCS(=O)(=O)Oc1ccccc1`, the Potency result in experiment [1], in experiment [2], in experiment [3], in experiment [4], in experiment [5] and in experiment [14] was “inactive” throughout. In addition, the Potency result in experiment [8], in [15], in experiment [17], in [10], in experiment [11] and in experiment [16] was “inactive” each time. Also, the Potency result in experiment [12] and in experiment [13] was “inactive” throughout. Besides, the activation in experiment [18] (at 70.3 µM (top of the series)) is -9.91%.

As to `Oc1ccc(Cl)cc1Sc1cc(Cl)ccc1O`, the Potency is 16.9 µM (active) and 19.5 µM (active) in [1]; 10.6 µM (active) and 30.6 µM (active) in experiment [2]; 11.9 µM (active) and 19.3 µM (active) in [3]; 16.8 µM (active) and 24.3 µM (active) in experiment [4]; 21.3 µM (active) and 13.8 µM (active) in [5]; 29.8 µM (active) and 61 µM (active) in experiment [14]. Moreover, the Potency in experiment [8] is 11.9 µM (active) and 7.68 µM (active); in experiment [10] it was 19 µM (active) and 38.8 µM (active); in [13], 26.6 µM (active) and 27.3 µM (active). The Potency result in experiment [15], in experiment [11], in experiment [16] and in experiment [12] was “inactive” each time.

`COc1cccc(N)c1`: the Potency result in experiment [1], in experiment [2], in experiment [3], in experiment [4], in experiment [5] and in [14] was “inactive” throughout. Moreover, the Potency entry in [8], in experiment [15], in [10] and in experiment [12] was “inactive” throughout.

For the molecule `c1ccc(CSCc2ccccc2)cc1`, the Potency entry in [1], in experiment [2], in experiment [3], in experiment [4], in experiment [5] and in [14] was “inactive” throughout. Moreover, the Potency result in [8], in experiment [9], in [15], in [10], in [12] and in [13] was “inactive” each time.

As to `Oc1cccc2cc3cccc(O)c3c(O)c12`, the Potency result in [1], in [2], in experiment [3], in experiment [4], in experiment [5] and in experiment [14] was “inactive” in each case. For the same molecule, the Potency entry in [8], in experiment [9], in experiment [15], in [10] and in [13] was “inactive” in each case.

Regarding `O=C(Oc1cccc2cccnc12)c1ccccc1`, the Potency result in experiment [1], in [17], in experiment [10], in [11], in experiment [16] and in experiment [12] was “inactive” in each case. Moreover, the Potency in experiment [2] is 2.66 µM (active); in [3], 2.98 µM (active); in [4], 6.68 µM (active); in experiment [5], 7.56 µM (active); in experiment [14] it was 6990 nM (active); in experiment [8] it was 13.3 µM (active). For the same molecule, the Potency in experiment [9] was 13.3 µM (active); in experiment [13], 18.8 µM (active).

On to `CCCCCCCCCCCCCCCC[N+](C)(C)CCN(Cc1ccc(OC)cc1)c1ncccn1`, for which the Potency entry in experiment [1], in experiment [5], in experiment [14], in experiment [17], in experiment [11] and in experiment [12] was “inactive” each time. Also, the Potency in [2] was 1.6 µM (active); in [3], 2.02 µM (active); in experiment [4], 2.27 µM (active); in [8], 11.4 µM (active); in experiment [13] it was 12.7 µM (active). Moreover, in experiment [18] (at 32.5 µM (top of the series)), the activation is -16.9%.

For the molecule `C[C@H](CCC(=O)O)[C@H]1CC[C@H]2[C@@H]3CC[C@@H]4C[C@H](O)CC[C@]4(C)[C@H]3CC[C@]12C`, the Potency entry in experiment [1], in experiment [2], in experiment [3], in [4], in [5] and in experiment [14] was “inactive” in each case. The Potency result in [15], in experiment [11], in experiment [16], in experiment [12] and in [13] was “inactive” each time. Moreover, the Potency in experiment [8] was 27.2 µM (active) and 54.5 µM (active); in experiment [10] it was 54.9 µM (active). The activation in [18] (at 70.3 µM (top of the series)) was -1.63% and -14.3%.
